How the values were obtained:
Assay in all cases: yeast three-hybrid, YBZ-1, SC-Leu-His + 0.5 mM 3-AT, 4 days
Conditions in all cases: tags: N-Gal4 AD-HA kept; label: inside an RPR1-promoter hybrid RNA with tandem MS2 sites; ssRNA
PUM1 PUF domain R8-CYC = PUM1 PUF domain R8-CYC (Homo sapiens, UniProt Q14671 828-1176, N1122C;Q1126C)
In short: (§1)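 The interaction score is the logarithmic change in variant frequency from input to selection. It uses log2, with a pseudocount of 1 for absent variants, and frequencies came from PCR-amplified, Illumina-sequenced repeat regions. The libraries were Pumilio-1 PUF domains randomized at the three base-contacting residues per repeat, co-expressed with matching RNA elements in strain YBZ-1 (LexA–MS2 coat fusion, HIS3 reporter). Plating lasted four days on SC-Leu (input) or SC-Leu-His + 0.5 mM 3-AT (selection).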

PUM1 PUF domain R8-AWQ = PUM1 PUF domain R8-AWQ (Homo sapiens, UniProt Q14671 828-1176, N1122A;Y1123W)
In short: as §1

PUM1 PUF domain R1-MPR = PUM1 PUF domain R1-MPR (Homo sapiens, UniProt Q14671 828-1176, S863M;R864P;Q867R)
In short: as §1

PUM1 PUF domain R1-KCQ = PUM1 PUF domain R1-KCQ (Homo sapiens, UniProt Q14671 828-1176, S863K;R864C)
In short: as §1

PUM1 PUF domain R1-KNI = PUM1 PUF domain R1-KNI (Homo sapiens, UniProt Q14671 828-1176, S863K;R864N;Q867I)
In short: as §1

PUM1 PUF domain R6-IFN = biological target: T1, PUM1 PUF domain R6-IFN (Homo sapiens, UniProt Q14671 828-1176, N1043I;Y1044F;Q1047N)
T1 sequence: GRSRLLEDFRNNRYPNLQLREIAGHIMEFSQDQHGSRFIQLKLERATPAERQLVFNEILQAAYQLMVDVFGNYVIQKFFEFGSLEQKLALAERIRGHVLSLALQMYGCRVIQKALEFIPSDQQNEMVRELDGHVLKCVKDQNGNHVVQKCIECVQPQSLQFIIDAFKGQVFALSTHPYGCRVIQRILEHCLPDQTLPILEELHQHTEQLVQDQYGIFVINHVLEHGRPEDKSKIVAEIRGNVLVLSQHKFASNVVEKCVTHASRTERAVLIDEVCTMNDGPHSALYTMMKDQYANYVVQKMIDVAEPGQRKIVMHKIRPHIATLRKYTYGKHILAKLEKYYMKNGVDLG
In short: as §1

PUM1 PUF domain R5-GSK = PUM1 PUF domain R5-GSK (Homo sapiens, UniProt Q14671 828-1176, C1007G;R1008S;Q1011K)
In short: as §1

PUM1 PUF domain R8-RYQ = PUM1 PUF domain R8-RYQ (Homo sapiens, UniProt Q14671 828-1176, N1122R)
In short: as §1

PUM1 PUF domain R3-EWR = PUM1 PUF domain R3-EWR (Homo sapiens, UniProt Q14671 828-1176, C935E;R936W;Q939R)
In short: as §1

PUM1 PUF domain R3-DWQ = PUM1 PUF domain R3-DWQ (Homo sapiens, UniProt Q14671 828-1176, C935D;R936W)
In short: as §1

PUM1 PUF domain R7-CTR = PUM1 PUF domain R7-CTR (Homo sapiens, UniProt Q14671 828-1176, S1079C;N1080T;E1083R)
In short: as §1

PUM1 PUF domain R7-EPD = PUM1 PUF domain R7-EPD (Homo sapiens, UniProt Q14671 828-1176, S1079E;N1080P;E1083D)
In short: as §1

PUM1 PUF domain R7-QGG = PUM1 PUF domain R7-QGG (Homo sapiens, UniProt Q14671 828-1176, S1079Q;N1080G;E1083G)
In short: as §1

PUM1 PUF domain R2-LHR = PUM1 PUF domain R2-LHR (Homo sapiens, UniProt Q14671 828-1176, N899L;Y900H;Q903R)
In short: as §1

PUM1 PUF domain R5-TPR = PUM1 PUF domain R5-TPR (Homo sapiens, UniProt Q14671 828-1176, C1007T;R1008P;Q1011R)
In short: as §1

With “GGCUAGAACUAGUGGAUCCCCCGGCGCCCGGCGGCUCGAGCCCGGGUAAGCGUAAAUAGUCUGCAUGCCGCCGGGCGCCAUGCCUGCAGGUCGACUCUAGAAAACAUG” the binding signal (PUM1 PUF domain R8-CYC) was 2.77 log2 enrichment (interaction score) and the binding signal (PUM1 PUF domain R8-AWQ) was 2.11 log2 enrichment (interaction score).
In the case of “GGCUAGAACUAGUGGAUCCCCCGGCGCCCGGCGGCUCGAGCCCGGGUAAGUGUAAAUUGUCUGCAUGCCGCCGGGCGCCAUGCCUGCAGGUCGACUCUAGAAAACAUG”, the binding signal (PUM1 PUF domain R1-MPR) is reported as 3.08 log2 enrichment (interaction score) and the binding signal (PUM1 PUF domain R1-KCQ) is reported as 3.28 log2 enrichment (interaction score).
For “GGCUAGAACUAGUGGAUCCCCCGGCGCCCGGCGGCUCGAGCCCGGGUAAGUGUAAAUCGUCUGCAUGCCGCCGGGCGCCAUGCCUGCAGGUCGACUCUAGAAAACAUG”, the binding signal (PUM1 PUF domain R1-MPR) was 2.06 log2 enrichment (interaction score) and the binding signal (PUM1 PUF domain R1-KNI) was 4.2 log2 enrichment (interaction score).
For “GGCUAGAACUAGUGGAUCCCCCGGCGCCCGGCGGCUCGAGCCCGGGUAAGUGAAAAUAGUCUGCAUGCCGCCGGGCGCCAUGCCUGCAGGUCGACUCUAGAAAACAUG”, the binding signal (PUM1 PUF domain R6-IFN) was 5.05 log2 enrichment (interaction score).
For “GGCUAGAACUAGUGGAUCCCCCGGCGCCCGGCGGCUCGAGCCCGGGUAAGUGUUAAUAGUCUGCAUGCCGCCGGGCGCCAUGCCUGCAGGUCGACUCUAGAAAACAUG”, the binding signal (PUM1 PUF domain R5-GSK) was 2.59 log2 enrichment (interaction score).
For “GGCUAGAACUAGUGGAUCCCCCGGCGCCCGGCGGCUCGAGCCCGGGUAAGGGUAAAUAGUCUGCAUGCCGCCGGGCGCCAUGCCUGCAGGUCGACUCUAGAAAACAUG”, the binding signal (PUM1 PUF domain R8-RYQ) was 2.37 log2 enrichment (interaction score).
“GGCUAGAACUAGUGGAUCCCCCGGCGCCCGGCGGCUCGAGCCCGGGUAAGUGUAAAUAGUCUGCAUGCCGCCGGGCGCCAUGCCUGCAGGUCGACUCUAGAAAACAUG” was tested, and the binding signal (PUM1 PUF domain R8-RYQ) was 4.32 log2 enrichment (interaction score) and the binding signal (PUM1 PUF domain R8-AWQ) was 3.01 log2 enrichment (interaction score).
“GGCUAGAACUAGUGGAUCCCCCGGCGCCCGGCGGCUCGAGCCCGGGUAAGUGUAAUUAGUCUGCAUGCCGCCGGGCGCCAUGCCUGCAGGUCGACUCUAGAAAACAUG” was tested, and the binding signal (PUM1 PUF domain R3-EWR) was 3.22 log2 enrichment (interaction score) and the binding signal (PUM1 PUF domain R3-DWQ) was 4.15 log2 enrichment (interaction score).
For “GGCUAGAACUAGUGGAUCCCCCGGCGCCCGGCGGCUCGAGCCCGGGUAAGUGUAAGUAGUCUGCAUGCCGCCGGGCGCCAUGCCUGCAGGUCGACUCUAGAAAACAUG”, the binding signal (PUM1 PUF domain R3-EWR) was 0.97 log2 enrichment (interaction score).
In the case of “GGCUAGAACUAGUGGAUCCCCCGGCGCCCGGCGGCUCGAGCCCGGGUAAGUUUAAAUAGUCUGCAUGCCGCCGGGCGCCAUGCCUGCAGGUCGACUCUAGAAAACAUG”, the binding signal (PUM1 PUF domain R7-CTR) is reported as 2.95 log2 enrichment (interaction score), the binding signal (PUM1 PUF domain R7-EPD) is reported as 3.42 log2 enrichment (interaction score) and the binding signal (PUM1 PUF domain R7-QGG) is reported as 3.51 log2 enrichment (interaction score).
With “GGCUAGAACUAGUGGAUCCCCCGGCGCCCGGCGGCUCGAGCCCGGGUAAGUGUAAAAAGUCUGCAUGCCGCCGGGCGCCAUGCCUGCAGGUCGACUCUAGAAAACAUG” the binding signal (PUM1 PUF domain R2-LHR) was 3.5 log2 enrichment (interaction score).
“GGCUAGAACUAGUGGAUCCCCCGGCGCCCGGCGGCUCGAGCCCGGGUAAGUGUCAAUAGUCUGCAUGCCGCCGGGCGCCAUGCCUGCAGGUCGACUCUAGAAAACAUG” was tested, and the binding signal (PUM1 PUF domain R5-TPR) was 5.18 log2 enrichment (interaction score).
